The text below walks through data of PubChem BioAssay (NCATS).

SMILES strings stand for the structures. Results filed as inconclusive are left out. Values without a mark were called inactive. The source made the active and inactive calls. Unless noted, calls come from the whole dose curve; as a rule, active = well fitted curve in the direction sought with a large enough effect; inconclusive = small, poorly fitted or top-dose-only effect, or another doubt; inactive = no such curve, though single readings can be large; an effect the other way counts as inactive or inconclusive.

The nature of test [1]: Cell Viability - LYMP1-003 - Assay at 40 hr (AID 964). Note: % is set by controls: 0 for no effect and ±100 for the full control effect; nearly all actives have a fitted effect of over 60% in size. In short, it runs like this:
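Viability is taken as cellular ATP, read by CellTiter-Glo luminescence after 40 h of compound exposure at 37 C. Cells: human lymphoblastoid line LYMP1-003 at 2500/well; AC50 values derived by Hill-equation fitting of concentration-response data.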

A short description of test [2]: Cell Viability - LYMP2-025 (AID 976).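 Note: plate controls were DMSO only for no effect and tetraoctylammonium bromide control for full effect.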 In short, it runs like this: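 Cytotoxicity read as loss of intracellular ATP (luciferase luminescence) after 24 h compound treatment at 37 C. Uses LYMP2-025 lymphoblastoid cells in 1536-well format; Hill-equation modelling gives AC50; tetraoctylammonium bromide as positive control.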
A short description of test [3]: Cell Viability - LYMP2-008 (AID 980). Note: % is set by controls: 0 for no effect and ±100 for the full control effect; nearly all actives have a fitted effect of over 60% in size. In short, it runs like this: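 Cytotoxicity determined from ATP-dependent luciferase luminescence (CellTiter-Glo) following 24 h compound exposure of human lymphoblastoid LYMP2-008 cells at 37 C. Concentration-response data fitted to the Hill equation to give AC50.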
Test [4] in a line: Cell Viability - LYMP2-024 (AID 988).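 Note: plate controls were DMSO only for no effect and 92 µM tetraoctylammonium bromide for full effect; nearly all actives have a fitted effect of over 60% in size.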 In short, it runs like this: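 Cytotoxicity was taken as a decrease in ATP (CellTiter-Glo luminescence) after 24 hr compound exposure at 37 C of LYMP2-024 lymphoblastoid cells, 2500 cells/well. Concentration-response data were fitted to the Hill equation to give AC50.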
Test [5] can be described thus: Cell Viability - LYMP1-002 - Assay at 40 hr (AID 994).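 Note: 0% = DMSO only and full inhibition = 92 µM tetraoctylammonium bromide; nearly all actives have a fitted effect of over 60% in size.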 In short, it runs like this:
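Cytotoxicity was read as loss of cellular ATP (CellTiter-Glo luminescence) after 40 hr compound exposure at 37 C of 2500 LYMP1-002 lymphoblastoid cells per well. Concentration-response data were fitted with the standard Hill equation to give AC50.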

Test [6] deals with Estrogen receptor (Homo sapiens) (UniProt P03372). Nature of the test: qHTS assay for small molecule antagonists of estrogen receptor alpha signaling (AID 588513; active = well fitted curve in the direction sought with a large enough effect in the signal ratio, with a control signal flat, not every such curve was filed as active; the % refers to the signal ratio; note: % is set by controls: 0 for no effect and ±100 for the full control effect). In short, it runs like this:
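Beta-lactamase reporter, antagonist mode, HEK 293 GripTite cells; 0.5nM E2 stimulus, 18 h, 37 C; CCF4 dye 2 h RT; fluorescence. IC50 and efficacy from Hill fits, normalized to E2 and DMSO.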
(In general: Quantitative high-throughput screening tests each substance at several concentrations.)

The target is the same in test [7]. Briefly: qHTS assay for small molecule agonists of estrogen receptor alpha signaling (AID 588514; calls by dose curve;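 note: 0% = vehicle only and 100% = reference agonist; nearly all actives have a fitted effect of over 70% in size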). Put shortly:
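EC50 and efficacy came from Hill fits of beta-lactamase reporter signal (CCF4 dye, 2 h at room temperature) scaled between DMSO and 20 nM 17-beta-estradiol. Agonist mode: HEK293 ER-alpha-UAS-bla cells in charcoal/dextran-stripped serum medium, 18 h compound exposure at 37 C.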

Test [8] concerns the target Bile acid receptor (Homo sapiens) (UniProt Q96RI1). Nature of the test: qHTS assay for small molecule antagonists of farnesoid X receptor signaling (AID 588526; calls by dose curve; note: potency is the fitted concentration of half-maximal effect). Put shortly:
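Antagonist mode: titrated compounds tested against chenodeoxycholic acid stimulation (normalized to 50 uM CDCA and DMSO) in GeneBLAzer HEK293T cells for 16 h. Beta-lactamase read by CCF4 fluorescence; IC50 from Hill fits.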

The target of test [9] is Glucocorticoid receptor (Homo sapiens) (UniProt P04150). Nature of the test: qHTS assay for small molecule antagonists of glucocorticoid receptor signaling (AID 588533; active = well fitted inhibition curve with a large enough effect in the signal ratio, with a control signal flat, not every such curve was filed as active; the % refers to the signal ratio;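 note: cells stimulated with 2 nM dexamethasone as agonist; % is set by controls: 0 for no effect and ±100 for the full control effect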). In short, it runs like this:
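Antagonist-mode qHTS: compound titrations added to GRE-bla HeLa cells, then dexamethasone 2 nM final; 18 h, 37 C. CCF4 FRET fluorescence normalized to dexamethasone and DMSO; IC50 from Hill fit.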

Test [10] concerns the target Retinoic acid receptor RXR-alpha (Homo sapiens) (UniProt P19793). Briefly: qHTS assay for small molecule agonists of retinoid X receptor alpha signaling (AID 588544; calls by dose curve;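 note: 0% = DMSO basal wells and 100% = reference agonist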).
Test [11] concerns the target Thyroid hormone receptor beta (Homo sapiens) (UniProt P10828). Nature of the test: qHTS assay for small molecule antagonists of thyroid hormone receptor beta signaling (AID 588547; active = well fitted inhibition curve with a large enough effect in the signal ratio, with a control signal flat, not every such curve was filed as active; the % refers to the signal ratio;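 note: cells stimulated with 0.4 nM T3 agonist during compound exposure; % is set by controls: 0 for no effect and ±100 for the full control effect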). The settings on record: TR-UAS-bla HEK293, beta-lactamase ratio, antagonist mode, 18 h. In short, it runs like this: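 TR-UAS-bla GripTite HEK293 cells in 2% charcoal/dextran FBS medium; compounds 0.59 nM to 92 uM with T3 at 0.4nM final, 18 h at 37 C. Beta-lactamase read by CCF4 fluorescence (460/530 nm); Hill fits gave IC50 and efficacy.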

Test [12] is described as follows: qHTS assay to identify small molecules that stimulate interleukin-8 (IL-8) secretion (AID 651758; active = well fitted activation curve with a large enough effect in the signal ratio; the % refers to the signal ratio; note: 0% is about no effect). In short, it runs like this: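 Compounds are added to THP-1 cells (2000 per well) and left 16 hrs at 37 C. A labeled anti-IL-8 antibody pair is then added, and IL-8 secretion is measured by time-resolved FRET after 1-3 hrs at room temperature.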
The target in test [13] is Mitogen-activated protein kinase 10 (Mus musculus) (UniProt Q61831). Nature of the test: JNK3 AlphaScreen Assay (AID 530; active = well fitted curve in either direction with a large enough effect, not every such curve was filed as active;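 note: kinase came from lysate of stimulated human HepG2 cells; signal reports phosphorylation of biotinylated GST-cJun 1-79 at Ser73 with 10 µM ATP; % is set by controls: 0 for no effect and ±100 for the full control effect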). Put shortly:
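Activity was read by AlphaScreen after JNK3-containing HepG2 lysate (cytokine pre-activated) phosphorylated biotinylated GST-cJun with 10 uM ATP at room temperature. Phospho-Ser73 cJun antibody with Protein-A acceptor beads provided detection.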
(Alpha assays give light when donor and acceptor beads are brought close together.)

Test [14] is described as follows: Cell Viability - LYMP2-026 (AID 989). Note: % is set by controls: 0 for no effect and ±100 for the full control effect; nearly all actives have a fitted effect of over 50% in size. Put shortly: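 Cytotoxicity read as ATP-dependent luminescence (CellTiter-Glo, 30 min room temperature) after 24 h compound treatment at 37 C. LYMP2-026 lymphoblastoid line seeded at 2500 cells/well; AC50 derived by standard Hill equation.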
Test [15] can be described thus: Cell Viability - LYMP2-023 (AID 975).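 Note: cellular ATP measured by luciferase luminescence as viability proxy; cells exposed to compound for 24 hours at 37 °C; plate controls were DMSO only for no effect and 92 µM tetraoctylammonium bromide control for full effect; nearly all actives have a fitted effect of over 55% in size.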 Put shortly: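 Intracellular ATP, read by CellTiter-Glo luminescence, reports viability after 24 hr compound exposure at 37 C. 2500 lymphoblastoid cells/well (LYMP2-023) seeded 5 hr beforehand; Hill fits give AC50; positive control tetraoctylammonium bromide.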
For test [16], the target named is Glucocorticoid receptor (Homo sapiens) (UniProt P04150). Nature of the test: qHTS assay for small molecule agonists of glucocorticoid receptor signaling (AID 588532; active = well fitted curve in the direction sought with a large enough effect in the signal ratio, with a control signal flat; the % refers to the signal ratio;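 note: 100% = dexamethasone at 0.1 µM and 0% = DMSO only wells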). As to conditions: HeLa MMTV-bla, beta-lactamase ratio, agonist, 18 h; active compounds read high; percent of dexamethasone control, DMSO zero. Put shortly: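 Cells were plated and rested 3-5 h at 37 C, compounds were added in titration and incubated 18 h, then CCF4 substrate was loaded for 2 h at RT before reading blue/green fluorescence. EC50 came from Hill-equation fitting.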

Test [17] is described as follows: Cell Viability - Mesenchymal (AID 546).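 Note: cells exposed to compound for 40 hours before reading; 0% = DMSO only and -100% = 100 µM tamoxifen.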 As to conditions: mesenchymal cells viability, qHTS; activity change, negative = cytotoxicity: at 91.7 µM (top of the series). In short, it runs like this:
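Human renal mesenchymal cells (glomerulus-derived), 1000 cells/well, 5 hr 37 °C pre-incubation; compound 40 hr, 37 °C; CellTiter-Glo, 20 min RT; luminescence; AC50 via Hill equation.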

Test [18] in a line: Cell Viability - LYMP2-006 (AID 978). In short, it runs like this: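 qHTS, 1536-well; 2500 cells/well, 5 hr 37 C; cpd 24 hr 37 C; CellTiter-Glo 30 min RT; luminescence. Tetraoctylammonium bromide pos. ctrl. AC50 via Hill eqn.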
The nature of test [19]: qHTS assay for small molecule antagonists of the retinoid-related orphan receptor gamma (ROR-gamma) signaling pathway - cell viability counter screen (AID 720652; active = well fitted curve in the direction sought with a large enough effect in the repeat runs; an effect the other way counts as inactive or inconclusive). In short, it runs like this: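 Cytotoxicity counter screen: intracellular ATP (CellTiter-Glo luminescence) measured in the doxycycline-induced CHO RORE-luciferase reporter line after 16 hr compound exposure at 37 C, 5% CO2.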

Test [20] has as its target Peroxisome proliferator-activated receptor gamma (Homo sapiens) (UniProt P37231). Briefly: qHTS assay for small molecule antagonists of peroxisome proliferator-activated receptor gamma signaling (AID 588537; active = well fitted inhibition curve with a large enough effect in the signal ratio, with a control signal flat, not every such curve was filed as active; the % refers to the signal ratio;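 note: reporter cells co-stimulated with 50 nM rosiglitazone agonist during compound treatment; % of control where 0% means no effect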). In short, it runs like this: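 Fluorescence at 460 and 530 nm (405 nm excitation) reported beta-lactamase cleavage of CCF4 after 2 h room-temperature loading. HEK293 reporter cells in 1% charcoal/dextran-treated FBS had received compound and rosiglitazone for 16 h.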

Chain of Estrogen receptor (Homo sapiens) (P03372 whole entry, looked up): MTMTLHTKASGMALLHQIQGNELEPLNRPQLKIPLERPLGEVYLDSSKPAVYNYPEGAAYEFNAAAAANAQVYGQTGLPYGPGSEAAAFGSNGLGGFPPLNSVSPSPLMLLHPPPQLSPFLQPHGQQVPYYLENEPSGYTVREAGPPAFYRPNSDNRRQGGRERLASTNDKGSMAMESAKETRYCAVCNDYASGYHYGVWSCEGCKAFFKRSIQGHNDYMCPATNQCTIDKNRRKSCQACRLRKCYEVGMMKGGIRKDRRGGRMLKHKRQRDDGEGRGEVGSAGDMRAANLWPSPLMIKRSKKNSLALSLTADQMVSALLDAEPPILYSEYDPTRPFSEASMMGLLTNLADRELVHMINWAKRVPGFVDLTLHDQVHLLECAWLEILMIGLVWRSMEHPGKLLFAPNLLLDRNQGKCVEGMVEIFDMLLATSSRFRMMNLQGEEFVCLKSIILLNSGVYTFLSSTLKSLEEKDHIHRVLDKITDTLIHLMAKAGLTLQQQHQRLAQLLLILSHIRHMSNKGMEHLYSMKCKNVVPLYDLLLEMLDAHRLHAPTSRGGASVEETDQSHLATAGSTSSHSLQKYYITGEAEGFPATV
Chain of Glucocorticoid receptor (Homo sapiens) (P04150 whole entry, looked up): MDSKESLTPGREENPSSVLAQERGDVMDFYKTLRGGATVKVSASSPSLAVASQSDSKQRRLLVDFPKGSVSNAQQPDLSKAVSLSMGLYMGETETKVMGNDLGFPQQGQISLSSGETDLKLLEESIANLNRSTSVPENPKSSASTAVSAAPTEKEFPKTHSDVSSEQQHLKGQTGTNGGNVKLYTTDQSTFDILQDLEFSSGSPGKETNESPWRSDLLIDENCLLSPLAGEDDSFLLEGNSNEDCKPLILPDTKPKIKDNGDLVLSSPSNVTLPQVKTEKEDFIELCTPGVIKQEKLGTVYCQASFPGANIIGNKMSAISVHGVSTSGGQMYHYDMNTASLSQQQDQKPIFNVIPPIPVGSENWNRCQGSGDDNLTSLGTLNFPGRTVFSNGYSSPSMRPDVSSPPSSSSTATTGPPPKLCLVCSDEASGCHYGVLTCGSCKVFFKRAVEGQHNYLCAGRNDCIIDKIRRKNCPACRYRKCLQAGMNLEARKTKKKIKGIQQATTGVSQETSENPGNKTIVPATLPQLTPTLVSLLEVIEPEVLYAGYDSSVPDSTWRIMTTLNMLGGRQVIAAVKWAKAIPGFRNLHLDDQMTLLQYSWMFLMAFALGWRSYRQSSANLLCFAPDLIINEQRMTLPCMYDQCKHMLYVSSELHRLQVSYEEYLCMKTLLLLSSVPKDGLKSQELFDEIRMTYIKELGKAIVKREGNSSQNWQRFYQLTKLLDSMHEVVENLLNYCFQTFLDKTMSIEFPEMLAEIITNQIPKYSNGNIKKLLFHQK
Chain of Thyroid hormone receptor beta (Homo sapiens) (P10828 whole entry, looked up): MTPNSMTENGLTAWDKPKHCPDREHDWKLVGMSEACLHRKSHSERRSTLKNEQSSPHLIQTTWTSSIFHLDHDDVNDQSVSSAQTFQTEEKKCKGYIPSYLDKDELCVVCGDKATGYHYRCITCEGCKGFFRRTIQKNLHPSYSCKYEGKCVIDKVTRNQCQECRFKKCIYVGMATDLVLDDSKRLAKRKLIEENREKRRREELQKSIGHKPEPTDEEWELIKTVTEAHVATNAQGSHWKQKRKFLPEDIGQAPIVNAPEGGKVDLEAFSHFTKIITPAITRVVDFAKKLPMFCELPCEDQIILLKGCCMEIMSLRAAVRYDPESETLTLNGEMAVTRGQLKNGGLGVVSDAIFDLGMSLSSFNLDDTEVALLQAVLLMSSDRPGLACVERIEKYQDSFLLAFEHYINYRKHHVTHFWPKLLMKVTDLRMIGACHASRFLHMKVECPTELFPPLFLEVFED
Chain of Retinoic acid receptor RXR-alpha (Homo sapiens) (P19793 whole entry, looked up): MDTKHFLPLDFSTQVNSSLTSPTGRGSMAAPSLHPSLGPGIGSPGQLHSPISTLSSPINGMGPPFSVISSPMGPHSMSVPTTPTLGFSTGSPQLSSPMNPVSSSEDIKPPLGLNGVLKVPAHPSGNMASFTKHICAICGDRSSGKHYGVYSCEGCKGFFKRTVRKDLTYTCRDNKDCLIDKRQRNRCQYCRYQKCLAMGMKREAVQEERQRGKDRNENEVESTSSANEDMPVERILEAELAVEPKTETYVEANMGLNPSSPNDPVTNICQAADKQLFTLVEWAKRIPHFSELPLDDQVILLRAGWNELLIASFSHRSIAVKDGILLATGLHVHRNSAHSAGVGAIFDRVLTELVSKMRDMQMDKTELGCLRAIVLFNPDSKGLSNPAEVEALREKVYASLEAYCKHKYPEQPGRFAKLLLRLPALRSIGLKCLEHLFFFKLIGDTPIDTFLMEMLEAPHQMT
Chain of Bile acid receptor (Homo sapiens) (Q96RI1 whole entry, looked up): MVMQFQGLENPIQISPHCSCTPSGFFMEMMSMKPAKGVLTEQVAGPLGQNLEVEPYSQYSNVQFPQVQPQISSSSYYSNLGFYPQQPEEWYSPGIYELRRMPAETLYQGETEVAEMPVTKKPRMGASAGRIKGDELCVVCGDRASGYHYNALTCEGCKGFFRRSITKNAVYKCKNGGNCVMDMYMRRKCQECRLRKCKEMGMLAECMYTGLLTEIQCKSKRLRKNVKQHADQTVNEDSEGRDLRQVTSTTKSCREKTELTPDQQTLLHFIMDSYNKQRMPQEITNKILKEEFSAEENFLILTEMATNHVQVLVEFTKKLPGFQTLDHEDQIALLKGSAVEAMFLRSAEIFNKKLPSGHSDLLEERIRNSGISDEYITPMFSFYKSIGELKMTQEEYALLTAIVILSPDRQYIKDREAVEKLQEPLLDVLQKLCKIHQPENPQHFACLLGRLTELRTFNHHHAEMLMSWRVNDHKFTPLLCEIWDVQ
Chain of Peroxisome proliferator-activated receptor gamma (Homo sapiens) (P37231 whole entry, looked up): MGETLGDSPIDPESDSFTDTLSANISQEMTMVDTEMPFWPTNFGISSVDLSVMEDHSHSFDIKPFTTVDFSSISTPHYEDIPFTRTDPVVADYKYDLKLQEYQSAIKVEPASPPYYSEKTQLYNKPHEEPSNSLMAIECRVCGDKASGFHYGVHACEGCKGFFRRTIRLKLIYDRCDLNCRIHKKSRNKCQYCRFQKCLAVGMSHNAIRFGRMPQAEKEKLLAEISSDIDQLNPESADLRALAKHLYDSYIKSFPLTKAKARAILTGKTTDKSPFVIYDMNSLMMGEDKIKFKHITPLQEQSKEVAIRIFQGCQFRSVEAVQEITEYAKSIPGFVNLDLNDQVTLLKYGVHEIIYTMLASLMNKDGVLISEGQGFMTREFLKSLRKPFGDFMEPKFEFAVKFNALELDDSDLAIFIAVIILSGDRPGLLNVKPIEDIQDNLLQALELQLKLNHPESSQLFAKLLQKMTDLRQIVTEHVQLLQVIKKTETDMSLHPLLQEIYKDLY

As for `Cc1c(N)cccc1Cl`, the Potency entry in test [1], in test [2], in test [3], in [4], in test [5] and in test [7] was “inactive” each time. The Potency result in [8], in [9], in test [10] and in test [12] was “inactive” in each case. For the same compound, in test [6], the call was inactive. Also, in [11], the activity change % (negative = inhibition) is 0.909%.
On to `O=[N+]([O-])c1ccc(F)cc1F`, for which the Potency entry in test [13], in [14], in [5], in test [7] and in test [10] was “inactive” in each case. Moreover, in test [6], the outcome was inactive.
On to `NC(=O)c1ccc([N+](=O)[O-])cc1`, for which the Potency result in [1], in [15], in [2], in test [4], in test [14] and in test [5] was “inactive” throughout. For the same compound, the Potency result in test [9] and in test [10] was “inactive” in each case. Besides, the activation in test [16] was 1.08%.
Consider `CCCCNCC`, for which the Potency entry in test [17], in test [1], in test [18], in test [3], in [4] and in test [7] was “inactive” in each case. Further, the Potency entry in test [9], in test [12] and in test [19] was “inactive” each time. Also, in test [6], the compound was classed as inactive. The activation in test [16] is -12.1%.
As to `CCCCCCc1ccc(-c2ccc(C#N)cc2)cc1`, the Potency entry in test [1], in [2], in [5], in test [10] and in test [12] was “inactive” throughout. The activation in test [16] is -6.81%.
Turning to `C=Cc1cccc(C)c1`, the Potency result in [1], in [18], in test [3], in test [4], in test [14] and in [7] was “inactive” in each case. The Potency entry in test [9], in test [20] and in test [12] was “inactive” in each case. Moreover, the result in test [6] was inactive. The activation in test [16] is -2.15%. For the same compound, the activity change % (negative = inhibition) in test [11] is -8.39%.
Consider `CCCCCCN`, for which the Potency entry in test [17], in [1], in [15], in [2], in [5] and in [7] was “inactive” throughout. Further, the Potency result in [10] is “inactive”. Further, in test [6], the compound was called inactive. Besides, the activity change % (negative = inhibition) in test [11] is -5.98%.
Regarding `C1CCCNCC1`, the Potency result in [17], in test [2], in [18], in test [4], in [14] and in test [7] was “inactive” each time. The Potency entry in test [9], in test [10] and in test [19] was “inactive” in each case. In [6], the compound was classed as inactive. The activation in [16] is 8.29%. In addition, in test [11], the activity change % (negative = inhibition) is -19.9%.
Consider `CC(C)COC(=O)COc1cc(Cl)c(Cl)cc1Cl`, for which the Potency entry in test [17], in test [1], in [15], in test [2], in [4] and in [7] was “inactive” throughout. For the same compound, the Potency result in [20] and in test [12] was “inactive” in each case. In [6], the call was inactive.
For the compound `c1ccc(SCCSc2ccccc2)cc1`, the Potency result in [15], in test [18], in test [14], in test [8], in [20] and in test [12] was “inactive” throughout. Besides, the Potency entry in test [19] is “inactive”. Further, in test [11], the activity change % (negative = inhibition) is 8.32%.
Regarding `Cc1ccc2ccc3cccc4ccc1c2c34`, the Potency entry in test [1], in test [15], in test [2], in test [18], in [3] and in test [14] was “inactive” each time. Also, the Potency entry in test [5], in test [7], in test [9], in test [20] and in test [10] was “inactive” throughout. For the same compound, in test [6], the result was inactive. For the same compound, the Potency in test [8] was 44.7 µM (active). For the same compound, the activation in test [16] was -3.78%.
For the compound `CC(C)S`, the Potency entry in test [15], in test [18], in test [3], in [7], in test [9] and in test [20] was “inactive” each time. Besides, the Potency result in [10] is “inactive”. Besides, the result in test [6] was inactive.
